The whole screen tested about 16,000 compounds, of which about 2,600 (16%) were called active. Not shown: some 20% with an inconclusive outcome. These entries were drawn from the full list. Unmarked numbers belong to inactive results. Calls come from the whole dose curve; as a rule, active = well fitted curve in the direction sought with a large enough effect; inconclusive = small, poorly fitted or top-dose-only effect, or effect the other way; inactive = no such curve, though single readings can be large or run the other way.
% is set by controls: 0 for no effect and ±100 for the full control effect.

Chain of Cytochrome P450 2D6 (Homo sapiens) (P10635 whole entry, looked up): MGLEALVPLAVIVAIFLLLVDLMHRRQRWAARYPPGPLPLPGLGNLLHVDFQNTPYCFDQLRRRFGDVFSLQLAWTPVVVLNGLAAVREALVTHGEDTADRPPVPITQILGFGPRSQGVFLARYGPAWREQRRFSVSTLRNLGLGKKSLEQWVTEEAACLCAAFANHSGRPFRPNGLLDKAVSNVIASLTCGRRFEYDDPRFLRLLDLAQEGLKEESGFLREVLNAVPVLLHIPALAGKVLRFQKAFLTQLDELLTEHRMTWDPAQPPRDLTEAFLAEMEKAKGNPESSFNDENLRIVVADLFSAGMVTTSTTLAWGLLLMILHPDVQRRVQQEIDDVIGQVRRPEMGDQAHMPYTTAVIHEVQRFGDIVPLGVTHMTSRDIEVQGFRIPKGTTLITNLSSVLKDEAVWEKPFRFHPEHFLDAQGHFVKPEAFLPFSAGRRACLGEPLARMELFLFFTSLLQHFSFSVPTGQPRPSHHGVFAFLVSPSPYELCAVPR

The experiment concerns the target Cytochrome P450 2D6 (Homo sapiens) (UniProt P10635). Description: Cytochrome panel assay with activity outcomes. The settings on record: recombinant CYP, pro-luciferin dealkylation, luminescence, p450-cyp2d6; series mostly up to 57.1 µM; activity, negative = inhibition: at the top concentration.
On to `Cc1ccc(S(=O)(=O)/N=C2/NC(=O)/C(=C/c3cccnc3)S2)cc1`, for which the “activity, negative = inhibition” value is -9.7%.
For the molecule `CC1=NNC(=O)C1CCC(=O)N/N=C\c1ccccc1[N+](=O)[O-]` (stereo unspecified), the AC50 result was “inactive”.
In the case of `O=C(OCC(=O)c1cccs1)c1cccc(C(=O)OCC(=O)c2cccs2)n1`, the AC50 was 4.47 µM (active).
With `COCCCNC(=O)C1CCN(S(=O)(=O)N(CC(C)C)CC(C)C)CC1`, the “activity, negative = inhibition” value is 8.44%.
On the same count and under the same terms, the same measure for `CCOC(=O)c1cc(-c2ccccc2)sc1NC(=S)Nc1cc(C)ccn1`: -4.98%.
The same measure, in the same setting: the same measure for `CC(=O)Nc1ccc(NC2=Nc3ccccc3N3C2=Nc2c(c(C)nn2-c2ccccc2)C3c2ccccc2)cc1` (stereo unspecified): -0.731%; for `O=C(CCCc1ccccn1)c1ccccc1`: -16.5% [at 11.4 µM].
The same measure, in the same setting: the same measure for `O=C(COc1ccc2ccccc2c1)N1CCN(C(=O)c2cccnc2)CC1`: 7.67%.
Take `CC[C@@H]1OC(=O)[C@H](C)[C@H](O[C@@H]2C[C@](C)(OC)[C@H](O)[C@H](C)O2)[C@H](C)[C@H](O[C@@H]2O[C@@H](C)C[C@@H](N(C)C)[C@@H]2O)[C@](C)(O)C[C@H](C)C(=NOCOCCOC)[C@H](C)[C@H](O)[C@]1(C)O`: the activity, negative = inhibition was -0.0352% [at 25.6 µM].
On the same count and under the same terms, the same measure for `O=C(NCc1ccco1)c1nc2c(nnn2Cc2cccc(Cl)c2)c(=O)[nH]1`: 1.2%; for `COc1ccccc1CNC(=O)C1CC(=O)N(C2CCCC2)C1` (stereo unspecified): 0.967%; for `CC(=O)c1c(C(C)=O)c(C)n(NC(=O)c2ccncc2)c1C`: 5.58%.
For `COC(=O)[C@H](C)[C@H]1C[C@]1(C)[C@H](NC(=O)OCc1ccccc1)c1ccccc1`, the “activity, negative = inhibition” value was 5.73%.
The same measure, in the same setting: the same measure for `CCOC(=O)N/N=C/c1ccc(C)o1`: 1.51%; for `Cc1ccc(-n2ncc3c(=O)n(CC(=O)NCC4CCCO4)cnc32)cc1` (stereo unspecified): -2.25%.
On the same count and under the same terms, the same measure for `COc1cccc(C(CC(=O)Nc2cccc3ccccc23)NC(=O)c2ccccc2)c1` (stereo unspecified): -16.1%; for `Cc1ccc(Cn2ccc(NC(=O)c3cc4nc(-c5ccco5)cc(C(F)(F)F)n4n3)n2)cc1`: 5.06%.
The same measure, in the same setting: the same measure for `O=C(O)CCC(=O)N1CCC[C@H]1C(=O)O`: 15.4%.
On to `CCOC(=O)C1CCCN(C/C=C/c2ccccc2[N+](=O)[O-])C1` (stereo unspecified), for which the AC50 was 0.0708 µM (active).
With `COc1ccc(N2CCc3c(C)nc4c(OC)cc(OC)cc4c32)c(OC)c1`, the AC50 is 0.1 µM (active).
Regarding `CC(=O)C=NCC(=O)O`, the activity, negative = inhibition was -2.95% [at 11.4 µM].
Consider `COC(=O)N1CCC2(CC1)CCN(C(c1ccccc1)c1ccccc1)CC2`, for which the AC50 was 7.94 µM (active).
Regarding `COCCCNC(=O)/C=C/c1ccc(Cl)cc1`, the “activity, negative = inhibition” value was -4.47%.
Still for that read-out and setting: the same measure for `O=C(O)CCCC[C@H]1CCSS1`: 2.47%.
As to `COc1ccc([N+](=O)[O-])cc1NC(=S)NC(NC(=O)Cc1ccc(OC)c(OC)c1)C(Cl)(Cl)Cl` (stereo unspecified), the AC50 was 0.355 µM (active).
Take `CCN(CC)S(=O)(=O)c1ccc(C(=O)Nc2ncn(Cc3ccccc3)n2)cc1`: the “activity, negative = inhibition” value is -4.78%.
Same read-out and setting: the same measure for `O=S(=O)(NCCCCCCc1ccccc1)c1cccc2c(Cl)cccc12`: 9.69%; for `CS(=O)(=O)c1nc(-c2ccccc2)cc(-c2ccccc2)c1C#N`: -5.35%; for `COCCNC(=O)CSc1nc2cc(OC)c(OC)cc2c(=O)n1Cc1ccco1`: -20.3%.
Turning to `CC(=O)c1cnc2c(C(=O)O)cnn2c1C`, the “activity, negative = inhibition” value was 3.23%.
Still for that read-out and setting: the same measure for `Cc1cnc(CNc2ccnc(-c3ccc(N(C)C)cc3)n2)cn1`: -5.57%.
Turning to `C/C(=C\C(=O)c1ccc(Br)cc1)NCc1ccc2c(c1)OCO2`, the AC50 is 7.94 µM (active).
Turning to `CCOC(=O)C1CCCN(S(=O)(=O)c2ccccc2)C1` (stereo unspecified), the “activity, negative = inhibition” value was -11.5%.
Same read-out and setting: under `CCOC(=O)c1sc(NC(=O)CSc2nc(C)cc(C)c2C#N)c(C#N)c1C` stands -7.84%; under `CCC(=O)Nc1ccc(NC(=O)CSc2nnnn2-c2cccnc2)cc1C`, -3.22%; under `CCc1nnc(NC(=O)c2cc(-c3ccccc3)nn2-c2ccccc2)s1`, -15.9%.
With `O=C1Oc2ccccc2C2(O)C3CCCCCC3C12` (stereo unspecified), the “activity, negative = inhibition” value was -17.5%.
Take `c1csc(CNc2nc(-c3ccoc3)nc3ccccc23)c1`: the half-maximal activity concentration (AC50) was 3.98 µM (active).
Consider `CC(=O)OC[C@H]1O[C@@H](O/N=C(\C)CCC(=O)OC[C@@H]2O[C@H](C#Cc3ccccc3)C=C[C@@H]2Oc2ccc(C)cc2)[C@H](OC(C)=O)[C@@H](OC(C)=O)[C@H]1OC(C)=O`, for which the AC50 is 3.98 µM (active).
Take `CCc1ccccc1NC(=O)c1nnn(CC(=O)Nc2cccc(C)c2C)c1N`: the “activity, negative = inhibition” value was -1.98%.
On the same count and under the same terms, the same measure for `COc1cc(C)ccc1OCCCOc1ccccc1Br`: -13.8%.
For the molecule `CN1CCN(c2cc(-c3ccc(N(C)C)cc3)ncn2)CC1`, the “activity, negative = inhibition” value was -3.44%.
Same read-out and setting: under `O=C1C2C3C=CC(C2C(=O)N1CN1CCOCC1)C1C2C(=O)N(CN4CCOCC4)C(=O)C2C31` (stereo unspecified) stands 17.4% [at 11.4 µM]; under `CC(=O)Nc1cccc(C(=O)OCc2ccc(C(=O)Oc3ccc(Cl)cc3)cc2)c1`, -14%; under `O=C(NNC(=O)C1CCCCC1)c1cnccn1`, -1.43%.
As to `CC(=O)[C@@H](C)CCO[C@@]1(C)OCC[C@@H]1C`, the activity, negative = inhibition is 0.323% [at 11.4 µM].
Same read-out and setting: under `CCCS(=O)(=O)N1CCCC(C(=O)NCCN2CCOCC2)C1` (stereo unspecified) stands 4.14%.
`Cc1c(C(=O)O)nc(/C=C\C(=O)O)[nH]c1=O`: the “activity, negative = inhibition” value was 6.81% [at 11.4 µM].
The same measure, in the same setting: the same measure for `COc1ccc(CSC2=C(C#N)C(=O)NC3(CCCCC3)S2)cc1`: -3.33% [at 11.4 µM]; for `O=C(N/N=C/c1cccc([N+](=O)[O-])c1)c1cc2c(ccc3ccccc32)o1`: -9.2%.
Still for that read-out and setting: the same measure for `COCCn1c(=O)c(-c2ccc(Cl)cc2)nc2cncnc21`: -16.2%.

As usually defined, the AC50 is the concentration at which the activity in the assay is half-maximal.

(Values after PubChem BioAssay AID1851 (National Center for Advancing Translational Sciences (NCATS), 2009).)
